40 compounds from PubChem BioAssay (NCATS) can be followed below.

Results filed as inconclusive are left out. Unmarked numbers belong to inactive results. The call rests on the fitted dose curve; in most records, active means well fitted inhibition curve with a large enough effect; inconclusive means small, poorly fitted or top-dose-only effect; inactive means flat fitted curve, though single readings scatter.

For the assay, the target named is Aldehyde dehydrogenase, mitochondrial (Homo sapiens) (UniProt P05091). Description: qHTS for Inhibitors of the Aldehyde Dehydrogenase Family (ALDH2) Primary screen (AID 2061308).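 Further: plate controls were vehicle for no effect and reference inhibitor for full effect; nearly all actives have a fitted effect of over 55% in size.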 The following applies: ALDH2 enzyme inhibition qHTS, 1536-well; series mostly up to 56 µM; activity change, negative = inhibition: at the top concentration. For orientation: Quantitative high-throughput screening tests each substance at several concentrations.
Regarding `CC(=O)[C@@H]1CC[C@]2(C(=O)O)CC[C@]3(C)C(CCC4[C@@]5(C)CC[C@H](O)C(C)(C)C5CC[C@]43C)C12` (stereo not given in full), the “activity change, negative = inhibition” value was -2.88% [at 28 µM]. The figure for `Cc1nc2ccc(Oc3ccc(F)cc3)cc2c(=O)n1C[C@H]1CCCN(C(C)C)C1` is 6.06%; for `COC1OC(OC)C(O)(CCC2(C)C(C)CCC3(C)C2CC(O)C(O)C32CO2)C1O` (stereo not given) it is 15.5% [at 28 µM].

As for `COC(=O)C1=CO[C@@H](O[C@@H]2O[C@H](CO)[C@@H](O)[C@H](O)[C@H]2O)[C@@H]2[C@@H](C)[C@@H](OC(=O)/C=C/c3ccccc3)[C@@H](O)[C@H]12`, the “activity change, negative = inhibition” value was 2.99% [at 28 µM].

Take `CC1(C)CCC2(C(=O)O)CCC3(C)C(=CCC4C5(C)CCC(O)C(C)(CO)C5C(O)CC43C)C2C1` (stereo not given): the “activity change, negative = inhibition” value was -3.43% [at 28 µM].

Consider `Cc1cnn(-c2ccccc2)c1NC(=O)COCc1ccccc1`, for which the “activity change, negative = inhibition” value is 9.16%. Turning to `CC(=O)c1c(C)cc(O[C@@H]2O[C@H](CO)[C@@H](O)[C@H](O)[C@H]2O)cc1O`, the “activity change, negative = inhibition” value is 4.16%. On to `COC(=O)N1CCC(n2ncc3c(N4CCOCC4)nc(-c4ccc(NC(=O)Nc5ccc(CO)cc5)cc4)nc32)CC1`, for which the “activity change, negative = inhibition” value was 12.6%.

For the compound `COc1c(C)c(OCC=C(C)C)cc2c1COC2=O`, the “activity change, negative = inhibition” value is -2.89%. As for `CC1=C2C(=O)C=C(CO[C@@H]3O[C@H](CO)[C@@H](O)[C@H](O)[C@H]3O)[C@@H]2[C@H]2OC(=O)[C@H](C)[C@@H]2CC1`, the “activity change, negative = inhibition” value was -2.23% [at 28 µM]. With `C=C(C(=O)O)C1CC(O)C2(C)CCCC(=C)C2C1` (stereo not given), the “activity change, negative = inhibition” value was 22.2%. For `CC1(C)[C@@H](O)CC[C@]2(C)[C@H]3CC=C4[C@@H]5C[C@](C)(C(=O)O)CC[C@]5(C)CC[C@@]4(C)[C@]3(C)CC[C@@H]12`, the “activity change, negative = inhibition” value was 2.25%. Consider `CC1(C)CCC[C@@]2(C)C1[C@H](OC(=O)/C=C/C=C/C(=O)O)C=C1COC(=O)[C@@]12O` (stereo not given in full), for which the “activity change, negative = inhibition” value was -0.0566%. The figure for `CC12CCC(OC3OC(CO)C(O)C(OC4OC(CO)C(O)C(O)C4O)C3O)CC1=CCC1C2CCC2(C)/C(=C3/COC(=O)C3)CCC12O` (stereo not given) is 11.9% [at 16.9 µM]; for `CC/C=C\[C@H](O)[C@H](O)C1=C(C)C(=O)[C@]2(O1)C(=O)N[C@@](OC)(C(=O)c1ccccc1)[C@@H]2O` it is -21% [at 28 µM]. Consider `C=CC[N+]1([C@H]2C[C@H]3[C@@H]4CC[C@H]5C[C@H](OC(C)=O)[C@@H](N6CCCCC6)C[C@]5(C)[C@H]4CC[C@]3(C)[C@H]2OC(=O)CC)CCCCC1`, for which the “activity change, negative = inhibition” value was 4.22%.

In the case of `C=C1CC2OC(=O)C(COC)C2C(OC(=O)/C(C)=C\C)CC2(C)OC1=CC2=O` (stereo not given), the “activity change, negative = inhibition” value is 9.1%. Take `C=C1C[C@]23C[C@H]1CC[C@H]2[C@]1(C)CCC[C@@](C)(C(=O)O)[C@H]1[C@@H]3C(=O)O`: the “activity change, negative = inhibition” value is 4.23%. For `c1cc(-c2cc(C3CCNCC3)[nH]n2)ccn1`, the “activity change, negative = inhibition” value was 0.359% [at 28 µM]. The figure for `O=C(/C=C/c1ccc(O)cc1)N[C@@H](Cc1ccc(O)cc1)C(=O)O` is 6.46%; for `C=C1Cc2c(Cl)cc3[nH]c4c5c3c2[C@@]2(O)[C@@H]1C[C@@H]2C(C)(C)O[C@H]5C1CC[C@@]2(O)[C@@]35O[C@@H]3[C@H]3OC(C)(C)[C@H]3O[C@H]5CC[C@]2(C)[C@@]41C` (stereo not given in full) it is -11.4% [at 16.9 µM]; for `C/C=C(\C)C(=O)O[C@@H](C)[C@H]1CC[C@]2(O)C3CCC4C[C@@H](OC5CC(OC)C(OC6CC(OC)C(OC7CC(OC)C(OC8OC(C)C(OC9OC(CO)C(O)C(O)C9O)C(OC)C8O)C(C)O7)C(C)O6)C(C)O5)CC[C@]4(C)C3[C@H](O)[C@@H](O)[C@]12C` (stereo not given in full) it is 4.67% [at 11.2 µM]. Then `Cc1cn2cc(CC(=O)N3CCC4(CC3)CN(Cc3ccc(-n5nccn5)cc3Cl)C4)nc2s1`, with 10.7%; and `CCC(C)C(=O)OC[C@H]1O[C@H](O[C@H]2O[C@H](CO)[C@@H](O)[C@H](O)[C@H]2O)[C@H](O)[C@@H](O)[C@@H]1O` (stereo not given in full), with 20.7% [at 28 µM]; and `COC(=O)CC[C@@H](C)C1CCC2C3CCC4C[C@H](OC(C)=O)CCC4(C)C3C[C@H](O)C21C` (stereo not given in full), with 1.49%. For the compound `CC(=O)CCC1=C(C)C(O[C@@H]2O[C@H](CO)[C@@H](O)[C@H](O)[C@H]2O)C(O)CC1(C)C` (stereo not given in full), the “activity change, negative = inhibition” value is 3.24%. Then `O=C(CCC1CCN(Cc2ccccc2)CC1)c1ccc2c(c1)NCCCC2`, with 21.4%; and `CC1OC(OC2C(OC3C(O[C@H]4CC[C@@]5(C)C(CC[C@]6(C)C5CC=C5C7CC(C)(C)CC(O)[C@]7(C)CC[C@]56C)C4(C)C)OC(C(=O)O)C(O)C3O)OCC(O)C2O)C(O)C(O)C1O` (stereo not given in full), with -4.33% [at 16.9 µM]. For `CC(=O)C=C=C1C(C)(C)CC(O)CC1(C)O[C@@H]1O[C@H](CO[C@H]2OC[C@](O)(CO)[C@H]2O)[C@@H](O)[C@H](O)[C@H]1O` (stereo not given in full), the “activity change, negative = inhibition” value was -4.31% [at 28 µM].

As for `CC1OC(O[C@H]2CC[C@@]3(C)C(CC[C@]4(C)C3CC=C3C5CC(C)(C)CC[C@]5(C(=O)OC5OC(CO)C(OC6OC(COC7OCC(O)C(O)C7O)C(O)C(O)C6O)C(O)C5O)CC[C@]34C)C2(C)C)C(O)C(O)C1OC1OCC(OC2OCC(O)C(O)C2O)C(O)C1O` (stereo not given in full), the activity change, negative = inhibition is -20.7% [at 11.2 µM]. Then `COc1cccc(NCCC2(c3ccccc3)CC(C)(C)OC(C)(C)C2)c1`, with 0.575%.

With `CC(C)C1NC(=O)C2CCCN2C1=O` (stereo not given), the “activity change, negative = inhibition” value was -1.85%.

Take `COc1cc2c(c(OC)c1CC=C(C)C)C[C@H](c1ccc(O)c(CC=C(C)C)c1O)CO2`: the “activity change, negative = inhibition” value was -3.43% [at 28 µM].

In the case of `CC1CCC2(C(=O)OC3OC(CO)C(O)C(O)C3O)CCC3(C)C(=CCC4C5(C)CCC(O)C(C)(CO)C5CCC43C)C2C1(C)O` (stereo not given), the “activity change, negative = inhibition” value was 3.29% [at 16.9 µM]. Regarding `Cc1cc(-c2ncc(-c3cccnc3)cc2/C=C/c2ccccc2)cnc1-c1cccnc1`, the “activity change, negative = inhibition” value is 0.111%.

As to `COC(=O)/C=C/C=C/C(=O)OC1C=C2COC(=O)C2(O)C2(C)CCCC(C)(C)C12` (stereo not given), the “activity change, negative = inhibition” value was -10.9% [at 28 µM]. The figure for `CC(=O)OC1C(O)C(C)(O)C(/C=C/C(=O)O)C2(C)CCCC(C)(C)C12` (stereo not given) is -8.8%; for `CCOc1ccc(-n2c(C(C)N(Cc3cccnc3)C(=O)Cc3ccc(F)c(C(F)(F)F)c3)nc3ncccc3c2=O)cc1` (stereo not given) it is -0.178%; for `O=S(=O)(c1ccccc1)c1cnc2c(N3CCNCC3)cccc2c1` it is 3.82%. Take `Cc1ncc([N+](=O)[O-])n1C[C@H](O)CN1CCOCC1`: the “activity change, negative = inhibition” value was -12.8%.
